Compounds with a hit are over-represented: about 4.6% of the library has one in this group of screens.
D1 antagonist: antagonists of human D1 dopamine receptor; P21728; HEK293 TREx D1 cells, calcium flux, dopamine EC80; active compounds read low; activity change, negative = inhibition, % at 10 µM; 360,000 tested, 3.2% active; AID 504652; in the data active = activity change below about -30%
Target sequence (P21728 whole entry, looked up): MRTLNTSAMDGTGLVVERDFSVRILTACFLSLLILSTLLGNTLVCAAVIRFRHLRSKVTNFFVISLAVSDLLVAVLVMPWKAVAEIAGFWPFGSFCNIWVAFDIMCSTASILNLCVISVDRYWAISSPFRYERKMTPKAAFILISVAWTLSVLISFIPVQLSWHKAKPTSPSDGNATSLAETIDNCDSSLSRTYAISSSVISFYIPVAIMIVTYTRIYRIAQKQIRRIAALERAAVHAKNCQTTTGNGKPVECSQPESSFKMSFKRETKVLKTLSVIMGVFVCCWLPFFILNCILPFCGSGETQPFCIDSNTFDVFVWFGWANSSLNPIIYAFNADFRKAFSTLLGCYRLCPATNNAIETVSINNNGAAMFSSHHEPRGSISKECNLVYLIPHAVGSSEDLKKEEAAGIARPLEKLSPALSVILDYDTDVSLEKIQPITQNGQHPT
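Using tetracycline-induced force-coupled D1 Hek293 cells and a calcium dye, signals were followed for 180 s after compound, then for 180 s after EC80 dopamine, to detect inhibitors.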
TRHR ag: agonists of human TRH receptor; P34981; TRHR cells, calcium flux fluo-8, FDSS agonist mode; activation, % at 2 µM; 360,000 tested, 0.18% active; AID 493084
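TRHR-expressing cells, plated overnight in medium with 10% serum, were loaded with fluo-8 calcium dye at room temperature. After a 10 s baseline, library compound was pin-added and calcium release was recorded kinetically (ex 480/em 530) as agonist response.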
D1 ag: activates the human D1 dopamine receptor | HEK293 T-REx D1 cells, calcium flux, agonist mode | activation, % at 2 µM | 360,000 tested, 1% active | AID 504660
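Tetracycline-induced HEK293 TREx D1 cells, force-coupled to calcium signalling, were dye-loaded with a no-wash calcium kit. Compound was pin-added after a 10 s baseline. Fluorescence was read kinetically at 1 cycle/s for 180 s, with calcium rises flagged as agonism.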
TRHR PAM: allosterically enhances the human TRH receptor. P34981. TRHR cells, fluo-8 calcium fluorescence, EC20 TRH enhancement. enhancement, % at 2 µM. 360,000 tested, 0.66% active; in the data active = enhancement above about 30%
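Enhancer read-out: after compound pinning and an initial kinetic agonist-mode read, an EC20 of TRH (10 nM final) was injected and fluo-8 calcium signal (Ex 480/Em 530) followed at 1 s/cycle for 100 cycles in TRHR-expressing cells.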
D1 potentiator: human D1 dopamine receptor positive modulation. P21728. HEK293 TREx D1 cells, calcium flux, dopamine EC20 potentiation. AID 504651. potentiation, % at 10 µM. 360,000 tested, 0.036% active; in the data active = potentiation above about 30%
Each line names hits and unclear results; the compound was inactive in the other large screens; ! = repeats disagree. Cut-off read from the data, not from the text of the source, unless noted: active = activation above about 30%; inactive = the rest.

CCc1ccc(NS(=O)(=O)c2ccc(OC)c3ncccc23)cc1	D1 antagonist -30.6
CCCCC(=O)Nc1ccc(C(=O)Nc2ccc(OC)cc2[N+](=O)[O-])cc1	D1 ag 40.6
COc1cccc(NC(=O)N(Cc2cc3cc(C)cc(C)c3[nH]c2=O)CC2COCCO2)c1 (stereo not given)	D1 antagonist -32
COc1ccc(C(=O)NC(=S)Nc2ccc(CN3CCCCC3)cc2)cc1Cl	none
CCN1CCN(C(c2ccc(Cl)cc2)c2c(O)cc(C)n(CCOC)c2=O)CC1 (stereo not given)	D1 antagonist -39
CCc1ccc(NC(=O)c2sc3nc(C)nc(N4CCN(c5ccccn5)CC4)c3c2C)cc1	D1 antagonist -84
CCc1c(O)nc(SCC(=O)Nc2cc(C)on2)n(-c2ccccc2)c1=O	none
CCCn1c(SCC(=O)Nc2ccc3c(c2)OCO3)nc2c1c(=O)n(C)c(=O)n2C	none
O=C(COC(=O)c1cncc(Br)c1)NCC1CCCO1 (stereo not given)	none
CCOc1ccccc1N1CC(C(=O)Nc2cc(S(C)(=O)=O)ccc2Cl)CC1=O (stereo not given)	none
Cc1ccccc1CSCCNC(=O)CN(c1ccccc1)S(=O)(=O)N(C)C	none
CCc1cc(=O)oc2c3c(cc(OCC(=O)NCc4ccncc4)c12)OC(C)(C)CC3	none
CCCOC(=O)c1ccc(NC(=O)c2ccc(Br)o2)cc1	D1 antagonist -32.0
Clc1cccc(Cl)c1CSc1nnc(-c2sccc2-n2cccc2)o1	D1 ag 50
CCOC(=O)N1CCN(Cc2nc3cc(NC(=O)c4ccc(OC)cc4)ccc3n2C(C)C)CC1	D1 antagonist -39
Cc1cc(C)c2c(CC(=O)N(Cc3ccc(N(C)C)cc3)Cc3ccco3)coc2c1	none
COc1ccc(NC(=O)CCC(=O)N/N=C/c2ccncc2)cc1	D1 antagonist -64
CN(C)/C=C1\SC(=S)N(c2ccc(Br)cc2)C1=O	D1 ag 41
CCOC(=O)N1CCN(C(=O)CNS(=O)(=O)c2c(C)cc(C)cc2C)CC1	TRHR PAM 33
Cc1ccc(CN2C(=O)c3ccccc3Sc3ccc(C(=O)NCCCN4CCOCC4)cc32)cc1	D1 ag 43!
Cc1cc(C)cc(C(=O)NCC(=O)N2CCN(C(c3ccccc3)c3ccccc3)CC2)c1	none
CCN(CC(=O)Nc1sc2c(c1C#N)CCC(C)C2)Cc1nc2ccccc2c(=O)[nH]1 (stereo not given)	D1 antagonist -60.9
Cc1nn(-c2ccccc2)c(-n2cccc2)c1C(=O)NCc1ccccc1Cl	none
CCc1cc2c(COC(=O)c3c(C)noc3C)cc(=O)oc2cc1O	TRHR PAM 33.4
CC(=O)Nc1ccc(C(=O)NN2C(=O)NC3(CCCCC3)C2=O)cc1	none
O=[N+]([O-])c1ccc(Oc2ccc(S(=O)(=O)N3CCOCC3)cc2)cc1	D1 antagonist -42 (no result: D1 potentiator)
CC(C)CN(Cc1cc2ccccc2[nH]c1=O)C(=O)c1cccnc1	none
Cc1sc2ncn(CC(=O)NCC3COc4ccccc4O3)c(=O)c2c1S(=O)(=O)N1CCOCC1 (stereo not given)	none
Cc1c(C(=O)NCc2ccc(F)cc2)sc2nc(-c3ccc(F)cc3)cn12	D1 antagonist -50.3
CC1CCN(C(=S)Nc2ccc(SC(F)F)cc2)CC1	D1 antagonist -41.2
CC(C)(C)c1ccc(-c2nnc(SC3CCOC3=O)n2Cc2ccccc2)cc1 (stereo not given)	none
Cc1ccc(S(=O)(=O)NCCCCCC(=O)N(C)C)cc1	none
Cc1cc(-c2nnc(SCC(=O)c3ccc(Cl)cc3)o2)no1	D1 antagonist -33
CC(C)N(Cc1cnn(C)c1)Cc1nc(COc2ccccc2)no1	none
O=C(NCCN1CCN(c2ccccc2)CC1)Nc1ccc(Cl)cc1	D1 antagonist -32.4, D1 ag 30.0
CCOC(=O)c1ccc(NC(=O)N2CCOc3ccccc32)cc1	D1 antagonist -30
O=c1cc(-c2ccc(F)cc2)nc(SCc2nc(-c3ccc(Cl)cc3)no2)[nH]1	TRHR PAM 43
CCCC(c1nnnn1CC(=O)OCC)N(Cc1cc2c(C)cc(C)cc2[nH]c1=O)C1CCCC1 (stereo not given)	none
COc1ccc(NC(=O)c2cccs2)cc1	none
COc1ccc(NC(=O)CCC(=O)c2ccc(C(C)C)cc2)cc1	none

Source: PubChem BioAssay
